From PubChem BioAssay (Tox21) come the findings set out here.

“And” between values parts separate entries of the source, which are not always exact repeats. Equal entries are not always repeated. Results filed as inconclusive are left out. The source holds several records for some structures; these can differ, active in one and inactive in another. The source made the active and inactive calls. Unless noted, the call rests on the fitted dose curve; in most records, active means well fitted curve in the direction sought with a large enough effect in the repeat runs; inconclusive means weak or mixed curves; inactive means no such curve, though single readings can be large; an effect the other way counts as inactive or inconclusive.

The nature of test [1]: qHTS assay to identify aromatase inhibitors - cell viability counter screen (AID 743084).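 Further: cells stimulated with testosterone during compound exposure; nearly all actives have a fitted effect of over 55% in size.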 Further: potency means the concentration at half of the fitted maximal effect. On the technique in general: In qHTS, concentration-response curves come from the screen itself.
The target of test [2] is Aryl hydrocarbon receptor (Homo sapiens) (UniProt P35869). Briefly: qHTS assay to identify small molecule that activate the aryl hydrocarbon receptor (AhR) signaling pathway (AID 743085). Further: nearly all actives have a fitted effect of over 15% in size. Further: potency means the concentration at half of the fitted maximal effect.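 On activation: HG2L7.5c1 human HepG2 liver cells with stably integrated DRE-driven firefly reporter; series mostly up to about 70 µM.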 In a few lines:
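Reporter assay in engineered HepG2 line HG2L7.5c1, whose plasmid carries twenty dioxin responsive elements upstream of firefly luciferase. Treatment lasted 24 h at 37C; ONE-Glo luminescence gauged induction.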

The nature of test [3]: qHTS assay to identify small molecule that activate the aryl hydrocarbon receptor (AhR) signaling pathway - cell viability counter screen (AID 743086). Further: nearly all actives have a fitted effect of over 45% in size. Further: potency means the concentration at half of the fitted maximal effect. A digest of the protocol: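 Cytotoxicity counter screen: CellTiter-Fluor signal (30 min, 37 C) in 4000 HepG2 cells/well carrying the DRE-luciferase reporter, following 24 h compound exposure at 37 C.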
For test [4], the target named is Peroxisome proliferator-activated receptor gamma (Homo sapiens) (UniProt P37231). The test is described as follows: qHTS assay to identify small molecule agonists of the peroxisome proliferator-activated receptor gamma (PPARg) signaling pathway (AID 743094; active means well fitted activation curve with a large enough effect in the signal ratio in the repeat runs, not every such curve was filed as active; the % refers to the signal ratio). In a few lines:
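Following 5 h plating at 37C, PPARg-bla HEK293H cells receive compound or DMSO for 17 h; fluorescence intensity is recorded after LiveBLAzer B/G loading for 1 h at room temperature.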

For test [5] the target is unchanged. The test is described as follows: qHTS assay to identify small molecule antagonists of the peroxisome proliferator-activated receptor gamma (PPARg) signaling pathway (AID 743191; calls by dose curve; further: series mostly up to about 63 µM; nearly all actives have a fitted effect of over 30% in size). A digest of the protocol:
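Beta-lactamase reporter under UAS control in HEK293H PPARg-bla cells; compound treatment 17 h at 37C. Read-out: fluorescence intensity after 1 h room-temperature incubation with LiveBLAzer B/G FRET substrate.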

A short description of test [6]: qHTS assay to identify small molecule antagonists of the peroxisome proliferator-activated receptor gamma (PPARg) signaling pathway - cell viability counter screen (AID 743194). Further: nearly all actives have a fitted effect of over 55% in size. Further: potency means the concentration at half of the fitted maximal effect. A digest of the protocol: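 Viability was measured as CellTiter-Glo luminescence in GeneBLAzer PPARg UAS-bla HEK293H cells. These cells had been exposed 17 h at 37 C to compounds together with rosiglitazone at 50 nM final, with the beta-lactamase readout taken in the same wells.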

A short description of test [7]: qHTS assay for small molecule activators of the heat shock response signaling pathway - cell viability counter screen (AID 743209). Further: nearly all actives have a fitted effect of over 50% in size. A digest of the protocol: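 Counter screen for cytotoxicity in HeLa HSE-bla reporter cells. Treatment was 5 h at 37 C; viability was detected by luminescent ATP assay (CellTiter-Glo) in the same wells as the beta-lactamase read.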
Test [8] in a line: qHTS assay for small molecule agonists of the antioxidant response element (ARE) signaling pathway (AID 743202; active means well fitted activation curve with a large enough effect in the signal ratio in the repeat runs, not every such curve was filed as active; the % refers to the signal ratio; further: potency means the concentration at half of the fitted maximal effect). In a few lines:
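An ARE-responsive beta-lactamase gene stably integrated in HepG2 cells serves as reporter. After 5 h plating and 16 h compound incubation at 37 C, fluorescence of the B/G FRET substrate was measured.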

A short description of test [9]: qHTS assay for small molecule agonists of the antioxidant response element (ARE) signaling pathway - cell viability counter screen (AID 743203; calls by dose curve; further: nearly all actives have a fitted effect of over 55% in size; further: potency means the concentration at half of the fitted maximal effect). A digest of the protocol:
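Compounds in DMSO were pinned onto ARE-bla HepG2 cells plated 5 hrs earlier at 2,000 cells/well. Sixteen hours later at 37C/5% CO2, CellTiter-Glo was added and luminescence measured after 30 min at room temperature.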

Test [10] in a line: qHTS assay for small molecule activators of the heat shock response signaling pathway (AID 743210; active means well fitted activation curve with a large enough effect in the signal ratio in the repeat runs, with a control signal flat, not every such curve was filed as active; the % refers to the signal ratio;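 further: HeLa cells with beta-lactamase reporter driven by heat shock elements; series mostly up to about 63 µM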). In a few lines:
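In HSE-bla HeLa cells, 5 h compound incubation (37 C) precedes addition of LiveBLAzer B/G substrate; after 2.5 h at room temperature, fluorescence intensity indicates reporter induction.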

Aryl hydrocarbon receptor (Homo sapiens), sequence (P35869 whole entry, looked up): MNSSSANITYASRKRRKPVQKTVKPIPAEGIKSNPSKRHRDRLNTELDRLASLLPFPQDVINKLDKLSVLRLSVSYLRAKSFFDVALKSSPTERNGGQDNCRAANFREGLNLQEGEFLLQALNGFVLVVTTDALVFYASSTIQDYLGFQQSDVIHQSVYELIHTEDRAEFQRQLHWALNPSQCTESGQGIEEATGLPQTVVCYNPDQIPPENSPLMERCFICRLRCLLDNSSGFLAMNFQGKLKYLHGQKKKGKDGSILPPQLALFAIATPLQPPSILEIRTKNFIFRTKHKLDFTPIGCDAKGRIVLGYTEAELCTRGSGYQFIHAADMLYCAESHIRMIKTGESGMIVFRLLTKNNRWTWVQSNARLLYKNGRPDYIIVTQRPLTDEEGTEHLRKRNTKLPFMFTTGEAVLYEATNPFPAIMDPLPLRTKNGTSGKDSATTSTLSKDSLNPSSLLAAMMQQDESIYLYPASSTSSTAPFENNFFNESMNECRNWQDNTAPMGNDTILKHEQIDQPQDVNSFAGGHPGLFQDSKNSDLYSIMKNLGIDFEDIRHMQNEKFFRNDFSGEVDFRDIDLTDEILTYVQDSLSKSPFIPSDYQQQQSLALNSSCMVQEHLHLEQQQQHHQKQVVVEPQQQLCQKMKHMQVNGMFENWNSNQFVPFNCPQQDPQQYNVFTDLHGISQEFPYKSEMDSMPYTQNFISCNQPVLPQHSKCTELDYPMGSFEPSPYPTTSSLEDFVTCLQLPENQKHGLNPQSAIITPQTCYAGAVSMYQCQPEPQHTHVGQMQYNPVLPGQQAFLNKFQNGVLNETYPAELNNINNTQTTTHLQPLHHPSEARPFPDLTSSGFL
Peroxisome proliferator-activated receptor gamma (Homo sapiens), sequence (P37231 whole entry, looked up): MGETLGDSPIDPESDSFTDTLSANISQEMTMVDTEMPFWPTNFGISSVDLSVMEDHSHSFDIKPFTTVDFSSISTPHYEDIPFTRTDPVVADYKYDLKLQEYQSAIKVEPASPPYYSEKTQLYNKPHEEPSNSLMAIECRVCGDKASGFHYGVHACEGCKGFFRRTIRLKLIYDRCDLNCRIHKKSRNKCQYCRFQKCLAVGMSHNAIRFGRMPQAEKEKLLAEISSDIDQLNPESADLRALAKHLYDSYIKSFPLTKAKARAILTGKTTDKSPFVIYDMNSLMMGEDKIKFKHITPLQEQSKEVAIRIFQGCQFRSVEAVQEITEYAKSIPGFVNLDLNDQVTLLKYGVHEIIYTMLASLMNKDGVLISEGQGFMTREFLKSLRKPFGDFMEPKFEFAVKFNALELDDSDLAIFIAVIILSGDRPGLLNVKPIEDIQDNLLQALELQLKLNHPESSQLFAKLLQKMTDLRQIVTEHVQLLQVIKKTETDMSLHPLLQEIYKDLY

With `NC(=O)c1cc[n+](CC2=C(C(=O)O)N3C(=O)[C@@H](NC(=O)C(c4ccccc4)S(=O)(=O)[O-])[C@H]3SC2)cc1` (some centres undefined), the Potency entry in test [1], in [2], in [3] and in test [4] was “inactive” in each case.

With `CC(C)(S)C(=O)N[C@@H](CS)C(=O)O`, the Potency result in test [1], in [2], in test [3] and in test [4] was “inactive” throughout.

Regarding `CC(=O)O[C@H]1C[C@@H]2CC[C@@H]3[C@H](CC[C@@]4(C)[C@H]3C[C@H]([N+]3(C)CCCCC3)[C@@H]4OC(C)=O)[C@@]2(C)C[C@@H]1[N+]1(C)CCCCC1`, the Potency entry in test [1], in [2], in [3] and in test [4] was “inactive” each time.

Regarding `O=P(O)(O)CP(=O)(O)O`, the Potency result in [1], in test [2], in [3] and in test [4] was “inactive” throughout.

Consider `NC(=O)[C@@H]1CCCN1C(=O)[C@H](Cc1cnc[nH]1)NC(=O)[C@@H]1CCC(=O)N1`, for which the Potency entry in [1], in test [2], in test [3] and in test [4] was “inactive” each time.

Consider `C=C1[C@H](CO)[C@@H](O)C[C@@H]1n1cnc2c(=O)[nH]c(N)nc21`, for which the Potency entry in test [1], in test [2], in [3] and in test [4] was “inactive” each time.

As for `NCCCC[C@H](NC(=O)[C@@H]1CCCN1C(=O)[C@@H]1CSSC[C@H](N)C(=O)N[C@@H](Cc2ccc(O)cc2)C(=O)N[C@@H](Cc2ccccc2)C(=O)N[C@@H](CCC(N)=O)C(=O)N[C@@H](CC(N)=O)C(=O)N1)C(=O)NCC(N)=O`, the Potency result in test [1], in test [2], in test [3] and in [4] was “inactive” in each case.

As for `CC(=O)Oc1cc(C(F)(F)F)ccc1C(=O)O`, the Potency result in test [1], in test [2], in [3] and in test [4] was “inactive” each time.

With `C=C1[C@@H]2CC[C@@H](C2)C1(C)C`, the Potency entry in [1], in test [2], in test [3] and in test [4] was “inactive” in each case.

As to `CC[C@@H](C)[C@H](N)C(=O)O`, the Potency entry in test [1], in test [2], in test [3] and in test [4] was “inactive” each time.

Take `O=[N+]([O-])c1ccc(O)c2ncccc12`: the Potency in test [1] is 10.6 µM (active); in [2] it was 3.35 µM (active). Further, the Potency entry in test [3], in [5], in test [6] and in [7] was “inactive” throughout.

Take `C/C(=C\C(=O)OCCCCCCCCC(=O)O)C[C@@H]1OC[C@H](C[C@@H]2O[C@H]2[C@@H](C)[C@H](C)O)[C@@H](O)[C@H]1O`: the Potency entry in [1], in test [2], in test [3] and in test [4] was “inactive” each time.

`CCCOC(=O)c1ccc(O)cc1`: the Potency entry in test [1], in [3], in [4], in test [9] and in test [7] was “inactive” in each case. Also, the Potency result was “inactive and 23 µM (active)” in test [2]; 17.2 µM (active) in [8]. In addition, the result in test [10] was inactive.

On to `CC1CCCC(C)N1NC(=O)c1ccc(Cl)c(S(N)(=O)=O)c1` (centres undefined), for which the Potency result in test [1], in test [2], in [3] and in test [4] was “inactive” in each case.

For `COc1cc(/C=C/C(=O)CC(=O)/C=C/c2ccc(O)c(OC)c2)ccc1O`, the Potency entry in test [1] and in [2] was “inactive” throughout. Further, the Potency result in [3] is “inactive and 27.5 µM (active)”; in test [6], 43.9 µM (active); in test [9], 54.8 µM (active).

With `COc1ccc(/C=C/C(=O)O)cc1`, the Potency result in test [1], in test [2], in test [3] and in [4] was “inactive” each time.

With `Cc1ccc(Cl)c(N)c1Cl`, the Potency result in test [1], in test [2], in test [3], in test [4], in test [5] and in test [6] was “inactive” each time. In addition, the Potency result in test [9] and in test [7] was “inactive” each time.

On to `CC[C@H]1OC(=O)C[C@@H](O)[C@H](C)[C@@H](O[C@@H]2O[C@H](C)[C@@H](O)[C@H](N(C)C)[C@H]2O)[C@@H](CCN2C[C@H](C)C[C@H](C)C2)C[C@@H](C)C(=O)/C=C/C(C)=C/[C@@H]1CO[C@@H]1O[C@H](C)[C@@H](O)[C@@H](OC)[C@H]1OC`, for which the Potency entry in test [1], in test [2], in test [3] and in test [4] was “inactive” in each case.

Consider `CSCCC(N)C(=O)O` (centres undefined), for which the Potency entry in [1], in test [2], in test [3] and in [4] was “inactive” in each case.

On to `O=C(O)c1cc(O)c2c(c1)[C@H]([C@H]1c3cc(C(=O)O)cc(O)c3C(=O)c3c(O[C@@H]4O[C@H](CO)[C@@H](O)[C@H](O)[C@H]4O)cccc31)c1cccc(O[C@@H]3O[C@H](CO)[C@@H](O)[C@H](O)[C@H]3O)c1C2=O`, for which the Potency entry in test [1], in test [2], in [3] and in test [4] was “inactive” in each case.

Consider `CC(C)(C)C(=O)OCC(=O)[C@H]1CC[C@H]2[C@@H]3CCC4=CC(=O)CC[C@]4(C)[C@H]3CC[C@]12C`, for which the Potency result in test [1], in test [2], in test [3] and in test [4] was “inactive” each time.

`O=C1CCC/C=C\CCCCCCCCCC1`: the Potency entry in [1], in test [2], in [3], in test [6], in test [8] and in test [9] was “inactive” in each case. In addition, the Potency entry in test [7] is “inactive”.

As for `CCOc1ccc(NC(=S)Nc2ccc(OCC)cc2)cc1`, the Potency entry in [1], in [2], in test [3] and in test [4] was “inactive” each time.

As for `N[C@@H](Cc1ccc(O)c(O)c1)C(=O)O`, the Potency result in test [1], in test [2], in test [3] and in [4] was “inactive” in each case.

For the compound `COc1cc([C@@H]2c3cc4c(cc3[C@@H](O[C@@H]3O[C@@H]5CO[C@@H](C)O[C@H]5[C@H](O)[C@H]3O)[C@H]3COC(=O)[C@H]23)OCO4)cc(OC)c1O`, the Potency entry in test [1], in [2], in [3] and in test [6] was “inactive” each time.
